The campaign covered roughly 5,500 compounds. About 2,000 (36%) were called active. Another 18% or so got no clear call; they are omitted. Cut-off read from the data, not from the text of the source: active = normalized growth mostly below about 0.91 (no sharp cut-off); inconclusive = no clear call, values can overlap the other calls; inactive = mostly above about 0.92. Some of the results follow.
Test: chemical genetic growth profiling, strain panel (AID 1159580);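 note: tested at 20 µM; growth read once vehicle control cultures reached saturation at 30 °C; 1 = growth at the plate median or of vehicle wells; lower values mean less growth of the strain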
Settings: growth OD
[1] = S. cerevisiae deletion strains, locus YDR150W, strain NUM1, hits give low values
[2] = S. cerevisiae deletion strains, locus YPL055C, strain LGE1, hits give low values
[3] = S. cerevisiae deletion strains, locus YPL241C, strain CIN2, hits give low values

Measured: normalized growth

CSC(N)=NCCC[C@H](N)C(=O)O
inactive: S. cerevisiae deletion strains, locus YAL040C, strain CLN3, hits give low values 1.1 | S. cerevisiae deletion strains, locus YCL061C, strain MRC1 (second series), hits give low values 1.01 | [1] 1.02 | S. cerevisiae deletion strains, locus YDR363W, strain ESC2, hits give low values 0.997 | S. cerevisiae deletion strains, locus YER002W, strain NOP16, hits give low values 1.02 | S. cerevisiae deletion strains, locus YMR307W, strain GAS1, hits give low values 1 | S. cerevisiae deletion strains, locus YNL175C, strain NOP13, hits give low values 1.01 | S. cerevisiae deletion strains, locus YNL197C, strain WHI3, hits give low values 1 | S. cerevisiae deletion strains, locus YNL224C, strain SQS1, hits give low values 1 | S. cerevisiae deletion strains, locus YOR083W, strain WHI5 (second series), hits give low values 1 | [2] 1 | [3] 1.01

COc1ccc(OC)c(S(=O)(=O)N2CCc3cc(OC)c(OC)cc3C2C)c1 (stereo unspecified)
inactive: S. cerevisiae deletion strains, locus YAL013W, strain DEP1, hits give low values 1 | S. cerevisiae deletion strains, locus YBR229C, strain ROT2, hits give low values 0.998 | S. cerevisiae deletion strains, locus YCL061C, strain MRC1, hits give low values 0.994 | S. cerevisiae deletion strains, locus YDL101C, strain DUN1, hits give low values 0.972 | S. cerevisiae deletion strains, locus YDL134C, strain PPH21, hits give low values 0.992 | [1] 0.909 | S. cerevisiae deletion strains, locus YEL061C, strain CIN8, hits give low values 0.998 | S. cerevisiae deletion strains, locus YGR078C, strain PAC10, hits give low values 0.99 | S. cerevisiae deletion strains, locus YHR030C, strain SLT2, hits give low values 0.996 | S. cerevisiae deletion strains, locus YHR087W, strain rtc3, hits give low values 1.03 | S. cerevisiae deletion strains, locus YJL187C, strain SWE1, hits give low values 1.01 | S. cerevisiae deletion strains, locus YJR043C, strain POL32, hits give low values 0.973 | S. cerevisiae deletion strains, locus YJR075W, strain HOC1, hits give low values 0.999 | S. cerevisiae deletion strains, locus YKL190W, strain CNB1, hits give low values 0.984 | S. cerevisiae deletion strains, locus YLR039C, strain RIC1, hits give low values 0.948 | S. cerevisiae deletion strains, locus YLR058C, strain SHM2 (second series), hits give low values 1.02 | S. cerevisiae deletion strains, locus YLR085C, strain ARP6, hits give low values 1.02 | S. cerevisiae deletion strains, locus YLR262C, strain YPT6, hits give low values 1.02 | S. cerevisiae deletion strains, locus YML094W, strain GIM5, hits give low values 1.03 | S. cerevisiae deletion strains, locus YMR219W, strain ESC1, hits give low values 1 | S. cerevisiae deletion strains, locus YMR263W, strain SAP30, hits give low values 1.01 | S. cerevisiae deletion strains, locus YNL153C, strain GIM3, hits give low values 0.994 | S. cerevisiae deletion strains, locus YNL298W, strain CLA4 (second series), hits give low values 0.993 | S. cerevisiae deletion strains, locus YNL322C, strain KRE1, hits give low values 1 | S. cerevisiae deletion strains, locus YNR030W, strain Alg12, hits give low values 1 | [2] 1.02 | [3] 0.996 | S. cerevisiae deletion strains, locus YPR135W, strain CTF4, hits give low values 0.947 | S. cerevisiae strains, strain wild type, hits give low values 0.972

— PubChem BioAssay AID1159580 (chemical genetic matrix, 2015)
